Drawing on paper PMC7862700, “An all-to-all approach to the identification of sequence-specific readers for epigenetic DNA modifications on cytosine”, this text covers binding signal for one sequence.

Holding throughout (assay): DAPPL (digital affinity profiling via proximity ligation, sequencing); 10 mM Tris-HCl pH 7.5, 50 mM NaCl, 1 mM DTT, 4% glycerol, room temperature, 30 min; GST-TFs on glutathione beads, 16-mer random dsDNA library, 0.1% formaldehyde crosslink after washing; high values mean tight binding
One test deals with T1, FEV (Homo sapiens, UniProt Q99581 1-238).
T1 sequence: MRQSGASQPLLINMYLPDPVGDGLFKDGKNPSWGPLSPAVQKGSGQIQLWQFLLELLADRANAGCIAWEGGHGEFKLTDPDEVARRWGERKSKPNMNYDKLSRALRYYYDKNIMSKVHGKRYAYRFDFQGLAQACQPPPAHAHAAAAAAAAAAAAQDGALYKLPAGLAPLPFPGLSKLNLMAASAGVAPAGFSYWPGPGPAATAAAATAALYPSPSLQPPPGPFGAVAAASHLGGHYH
To be noted: protein: recombinant; tags: N-terminal GST; dsDNA, one strand shown. An outline of the steps:
(§1)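 Human transcription factors were made in yeast as GST fusions, captured on glutathione beads and barcoded with DNA. With a tag-only sample included, the pool was incubated with 200 nmole of a random double-stranded 16-mer DNA library in Tris/NaCl/DTT/glycerol buffer at room temperature for 30 min, then crosslinked with 0.1% formaldehyde after washing, ligated by proximity, amplified and sequenced. For binding signal, each hexamer's read frequency for a factor is divided by its frequency for the tag-only sample.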

Another test deals with ETV5 (Homo sapiens, UniProt P41161 1-510). The following applies: protein: recombinant; tags: N-terminal GST; dsDNA, one strand shown. The essentials:
as §1

The target in the next test is HSF1 (Homo sapiens, UniProt Q00613 1-529). The following applies: protein: recombinant; tags: N-terminal GST; chain copies: 3; dsDNA, one strand shown. An outline of the steps: as §1
The next test concerns the target T2, SPIC (Homo sapiens, UniProt Q8N5J4 1-248).
T2 sequence: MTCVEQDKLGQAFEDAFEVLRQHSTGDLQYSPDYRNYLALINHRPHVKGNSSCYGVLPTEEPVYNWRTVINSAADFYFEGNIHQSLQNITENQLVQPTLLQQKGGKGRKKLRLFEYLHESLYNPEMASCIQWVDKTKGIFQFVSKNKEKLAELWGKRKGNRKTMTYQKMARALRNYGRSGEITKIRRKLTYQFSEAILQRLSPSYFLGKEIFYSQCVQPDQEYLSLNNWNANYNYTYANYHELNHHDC
To be noted: protein: recombinant; tags: N-terminal GST; dsDNA, one strand shown. The essentials: as §1

The target in a further test is ELF4 (Homo sapiens, UniProt Q99607 1-663). The following applies: protein: recombinant; tags: N-terminal GST; dsDNA, one strand shown. An outline of the steps: as §1
A further test deals with T3, ELK4 (Homo sapiens, UniProt P28324-2 1-405).
T3 sequence: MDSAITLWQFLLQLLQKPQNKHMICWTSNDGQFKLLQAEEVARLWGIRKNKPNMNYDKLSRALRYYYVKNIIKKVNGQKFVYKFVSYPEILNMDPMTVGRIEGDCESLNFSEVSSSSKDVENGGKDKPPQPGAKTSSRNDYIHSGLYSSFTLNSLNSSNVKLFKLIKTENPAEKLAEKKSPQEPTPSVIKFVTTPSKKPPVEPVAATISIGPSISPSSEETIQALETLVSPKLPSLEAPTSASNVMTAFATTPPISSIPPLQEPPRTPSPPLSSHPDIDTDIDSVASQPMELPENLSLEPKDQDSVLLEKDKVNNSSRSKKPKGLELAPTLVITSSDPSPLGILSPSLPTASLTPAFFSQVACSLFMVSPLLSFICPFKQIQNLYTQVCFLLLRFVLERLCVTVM
The following applies: protein: recombinant; tags: N-terminal GST; dsDNA, one strand shown. The essentials: as §1

Another test addresses T4, ETV2 (Homo sapiens, UniProt O00321 1-342).
T4 sequence: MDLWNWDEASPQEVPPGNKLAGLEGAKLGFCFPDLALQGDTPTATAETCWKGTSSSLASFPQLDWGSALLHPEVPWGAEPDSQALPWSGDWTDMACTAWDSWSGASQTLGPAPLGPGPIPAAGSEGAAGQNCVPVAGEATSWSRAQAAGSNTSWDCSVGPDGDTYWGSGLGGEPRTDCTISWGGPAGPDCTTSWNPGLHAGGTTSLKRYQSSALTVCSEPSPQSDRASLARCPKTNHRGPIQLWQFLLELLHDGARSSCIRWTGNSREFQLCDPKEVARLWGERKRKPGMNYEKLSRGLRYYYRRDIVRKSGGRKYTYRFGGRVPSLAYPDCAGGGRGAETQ
The following applies: protein: recombinant; tags: N-terminal GST; dsDNA, one strand shown. The essentials: as §1

Another test concerns the target T5, ELF3 (Homo sapiens, UniProt P78545 1-371).
T5 sequence: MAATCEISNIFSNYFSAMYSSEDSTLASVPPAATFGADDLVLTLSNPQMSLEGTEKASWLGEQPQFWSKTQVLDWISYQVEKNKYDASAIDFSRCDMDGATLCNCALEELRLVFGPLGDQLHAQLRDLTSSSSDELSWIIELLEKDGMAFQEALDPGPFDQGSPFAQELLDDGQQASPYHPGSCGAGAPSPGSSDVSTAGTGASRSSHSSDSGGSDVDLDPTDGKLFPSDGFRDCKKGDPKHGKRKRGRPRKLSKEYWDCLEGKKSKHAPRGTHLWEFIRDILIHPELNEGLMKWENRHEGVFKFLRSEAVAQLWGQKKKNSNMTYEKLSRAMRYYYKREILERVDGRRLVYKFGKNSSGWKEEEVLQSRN
The following applies: protein: recombinant; tags: N-terminal GST; dsDNA, one strand shown. An outline of the steps: as §1

A further test addresses CRX (Homo sapiens, UniProt O43186 1-299). The following applies: protein: recombinant; tags: N-terminal GST; dsDNA, one strand shown. The essentials:
as §1

A further test concerns the target ETV1 (Homo sapiens, UniProt P50549 1-477). To be noted: protein: recombinant; tags: N-terminal GST; dsDNA, one strand shown. The essentials: as §1
For another test, the target named is T6, ERF (Homo sapiens, UniProt P50548 1-548).
T6 sequence: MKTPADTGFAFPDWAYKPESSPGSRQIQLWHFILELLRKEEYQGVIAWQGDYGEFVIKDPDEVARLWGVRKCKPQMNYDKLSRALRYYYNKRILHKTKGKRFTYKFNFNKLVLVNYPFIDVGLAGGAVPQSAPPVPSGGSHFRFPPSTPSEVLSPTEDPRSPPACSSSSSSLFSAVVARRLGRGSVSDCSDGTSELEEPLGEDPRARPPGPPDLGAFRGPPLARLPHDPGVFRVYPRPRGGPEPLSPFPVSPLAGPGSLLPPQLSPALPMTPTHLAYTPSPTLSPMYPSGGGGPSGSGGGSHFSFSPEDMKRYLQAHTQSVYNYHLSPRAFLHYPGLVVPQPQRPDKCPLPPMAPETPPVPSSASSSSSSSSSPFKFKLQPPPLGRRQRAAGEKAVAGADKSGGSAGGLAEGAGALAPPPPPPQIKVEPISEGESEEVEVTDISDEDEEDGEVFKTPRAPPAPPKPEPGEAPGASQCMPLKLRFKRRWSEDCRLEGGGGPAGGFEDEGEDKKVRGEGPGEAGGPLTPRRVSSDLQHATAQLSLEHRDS
To be noted: protein: recombinant; tags: N-terminal GST; dsDNA, one strand shown. The essentials:
as §1

The next test deals with T7, ETV3L (Homo sapiens, UniProt Q6ZN32 1-361).
T7 sequence: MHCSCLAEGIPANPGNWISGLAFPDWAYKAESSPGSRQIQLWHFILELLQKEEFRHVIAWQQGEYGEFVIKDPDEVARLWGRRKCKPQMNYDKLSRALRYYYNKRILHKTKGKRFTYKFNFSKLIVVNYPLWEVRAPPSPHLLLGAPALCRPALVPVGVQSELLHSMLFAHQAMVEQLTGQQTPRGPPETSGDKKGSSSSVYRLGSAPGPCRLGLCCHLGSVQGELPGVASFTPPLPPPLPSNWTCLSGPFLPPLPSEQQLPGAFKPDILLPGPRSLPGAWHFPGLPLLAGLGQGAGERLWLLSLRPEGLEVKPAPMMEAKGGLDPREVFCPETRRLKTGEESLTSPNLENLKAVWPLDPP
The following applies: protein: recombinant; tags: N-terminal GST; dsDNA, one strand shown. The essentials:
as §1

The next test addresses T8, ETS2 (Homo sapiens, UniProt P15036 1-469).
T8 sequence: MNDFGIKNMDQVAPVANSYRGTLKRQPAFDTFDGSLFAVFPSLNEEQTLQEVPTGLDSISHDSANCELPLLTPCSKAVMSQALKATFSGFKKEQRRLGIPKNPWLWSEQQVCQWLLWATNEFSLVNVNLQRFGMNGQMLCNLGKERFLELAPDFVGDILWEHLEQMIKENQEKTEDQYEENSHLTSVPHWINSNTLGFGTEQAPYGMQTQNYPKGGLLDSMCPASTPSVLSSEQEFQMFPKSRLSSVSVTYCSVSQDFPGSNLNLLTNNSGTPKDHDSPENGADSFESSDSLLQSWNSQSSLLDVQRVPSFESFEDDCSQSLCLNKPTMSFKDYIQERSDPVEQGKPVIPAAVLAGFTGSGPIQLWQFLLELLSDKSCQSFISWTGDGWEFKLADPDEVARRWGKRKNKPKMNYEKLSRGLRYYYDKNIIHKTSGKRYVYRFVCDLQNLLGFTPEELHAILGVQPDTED
To be noted: protein: recombinant; tags: N-terminal GST; dsDNA, one strand shown. An outline of the steps:
as §1

Another test concerns the target T9, SPDEF (Homo sapiens, UniProt O95238 1-335).
T9 sequence: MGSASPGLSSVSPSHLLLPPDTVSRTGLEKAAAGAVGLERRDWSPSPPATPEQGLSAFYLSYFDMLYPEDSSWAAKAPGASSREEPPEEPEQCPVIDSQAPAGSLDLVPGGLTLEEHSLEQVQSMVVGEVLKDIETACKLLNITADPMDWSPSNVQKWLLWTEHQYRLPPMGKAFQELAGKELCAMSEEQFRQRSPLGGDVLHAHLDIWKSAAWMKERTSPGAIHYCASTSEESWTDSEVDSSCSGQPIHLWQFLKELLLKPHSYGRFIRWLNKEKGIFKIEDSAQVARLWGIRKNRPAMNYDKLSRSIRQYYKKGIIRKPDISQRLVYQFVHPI
The following applies: protein: recombinant; tags: N-terminal GST; dsDNA, one strand shown. The essentials:
as §1

A further test deals with T10, ETV7 (Homo sapiens, UniProt Q9Y603 1-341).
T10 sequence: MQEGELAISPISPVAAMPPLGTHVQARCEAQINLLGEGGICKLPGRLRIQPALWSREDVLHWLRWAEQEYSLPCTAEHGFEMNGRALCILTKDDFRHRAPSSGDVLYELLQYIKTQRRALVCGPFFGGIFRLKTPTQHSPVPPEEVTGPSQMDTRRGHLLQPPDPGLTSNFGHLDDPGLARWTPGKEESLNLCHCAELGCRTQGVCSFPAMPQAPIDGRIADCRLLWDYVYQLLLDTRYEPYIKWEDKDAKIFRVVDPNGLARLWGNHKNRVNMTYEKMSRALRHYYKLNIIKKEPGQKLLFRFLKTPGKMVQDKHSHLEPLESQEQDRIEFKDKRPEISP
To be noted: protein: recombinant; tags: N-terminal GST; dsDNA, one strand shown. An outline of the steps:
as §1

A further test addresses T11, ELF5 (Homo sapiens, UniProt Q9UKW6-2 1-255).
T11 sequence: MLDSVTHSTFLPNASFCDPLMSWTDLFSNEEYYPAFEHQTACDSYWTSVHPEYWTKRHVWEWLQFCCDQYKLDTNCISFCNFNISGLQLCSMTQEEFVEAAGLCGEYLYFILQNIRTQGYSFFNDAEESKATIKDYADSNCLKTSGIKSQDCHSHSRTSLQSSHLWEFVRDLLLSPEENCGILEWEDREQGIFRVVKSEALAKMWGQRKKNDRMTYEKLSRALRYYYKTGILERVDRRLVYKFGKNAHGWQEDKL
The following applies: protein: recombinant; tags: N-terminal GST; dsDNA, one strand shown. The essentials: as §1

The target of another test is T12, ETV3 (Homo sapiens, UniProt P41162-2 1-143).
T12 sequence: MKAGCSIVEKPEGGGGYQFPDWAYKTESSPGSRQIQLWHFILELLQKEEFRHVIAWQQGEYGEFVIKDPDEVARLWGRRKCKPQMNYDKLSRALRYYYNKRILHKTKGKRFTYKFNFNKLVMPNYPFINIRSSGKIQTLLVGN
To be noted: protein: recombinant; tags: N-terminal GST; dsDNA, one strand shown. The essentials: as §1

The target in a further test is ETV6 (Homo sapiens, UniProt P41212 1-452). To be noted: protein: recombinant; tags: N-terminal GST; dsDNA, one strand shown. An outline of the steps:
as §1

HSF1, sequence (Q00613 whole entry): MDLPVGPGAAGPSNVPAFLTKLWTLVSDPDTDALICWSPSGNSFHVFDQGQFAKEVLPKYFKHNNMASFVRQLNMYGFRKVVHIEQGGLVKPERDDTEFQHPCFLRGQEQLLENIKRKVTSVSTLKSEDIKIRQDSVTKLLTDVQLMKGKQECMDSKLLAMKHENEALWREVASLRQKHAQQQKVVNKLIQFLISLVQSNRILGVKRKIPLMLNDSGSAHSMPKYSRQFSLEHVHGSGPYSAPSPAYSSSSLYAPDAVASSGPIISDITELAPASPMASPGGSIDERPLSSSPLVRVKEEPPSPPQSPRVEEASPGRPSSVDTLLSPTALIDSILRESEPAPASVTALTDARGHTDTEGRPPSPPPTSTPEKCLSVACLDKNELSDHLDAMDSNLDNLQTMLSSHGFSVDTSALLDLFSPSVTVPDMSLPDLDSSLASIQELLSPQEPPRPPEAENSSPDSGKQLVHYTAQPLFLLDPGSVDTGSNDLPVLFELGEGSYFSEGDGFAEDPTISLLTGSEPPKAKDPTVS
ELF4, sequence (Q99607 whole entry): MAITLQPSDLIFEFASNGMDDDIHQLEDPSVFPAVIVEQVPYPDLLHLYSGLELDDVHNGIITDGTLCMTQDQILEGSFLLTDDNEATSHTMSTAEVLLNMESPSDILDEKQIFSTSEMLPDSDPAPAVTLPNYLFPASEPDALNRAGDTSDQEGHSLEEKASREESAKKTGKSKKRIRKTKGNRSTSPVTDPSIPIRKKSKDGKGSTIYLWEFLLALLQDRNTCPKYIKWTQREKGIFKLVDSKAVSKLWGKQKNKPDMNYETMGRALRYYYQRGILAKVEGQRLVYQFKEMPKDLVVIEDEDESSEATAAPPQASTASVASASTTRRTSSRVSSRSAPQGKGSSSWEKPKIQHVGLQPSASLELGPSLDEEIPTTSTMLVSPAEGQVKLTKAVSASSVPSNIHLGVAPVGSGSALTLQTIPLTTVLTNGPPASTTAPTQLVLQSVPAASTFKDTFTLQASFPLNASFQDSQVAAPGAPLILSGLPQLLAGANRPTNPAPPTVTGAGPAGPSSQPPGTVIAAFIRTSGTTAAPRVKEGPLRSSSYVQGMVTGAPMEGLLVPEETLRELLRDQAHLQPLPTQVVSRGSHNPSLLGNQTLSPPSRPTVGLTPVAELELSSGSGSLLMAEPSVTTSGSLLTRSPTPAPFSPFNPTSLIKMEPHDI
CRX, sequence (O43186 whole entry): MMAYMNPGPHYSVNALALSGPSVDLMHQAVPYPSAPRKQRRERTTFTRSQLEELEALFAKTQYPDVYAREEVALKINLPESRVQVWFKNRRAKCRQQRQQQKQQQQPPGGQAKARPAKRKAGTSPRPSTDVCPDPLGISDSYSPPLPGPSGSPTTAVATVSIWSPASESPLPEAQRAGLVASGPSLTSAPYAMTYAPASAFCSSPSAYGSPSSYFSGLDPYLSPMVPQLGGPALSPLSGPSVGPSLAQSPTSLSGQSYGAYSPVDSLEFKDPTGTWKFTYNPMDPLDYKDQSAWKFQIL
ETV5, sequence (P41161 whole entry): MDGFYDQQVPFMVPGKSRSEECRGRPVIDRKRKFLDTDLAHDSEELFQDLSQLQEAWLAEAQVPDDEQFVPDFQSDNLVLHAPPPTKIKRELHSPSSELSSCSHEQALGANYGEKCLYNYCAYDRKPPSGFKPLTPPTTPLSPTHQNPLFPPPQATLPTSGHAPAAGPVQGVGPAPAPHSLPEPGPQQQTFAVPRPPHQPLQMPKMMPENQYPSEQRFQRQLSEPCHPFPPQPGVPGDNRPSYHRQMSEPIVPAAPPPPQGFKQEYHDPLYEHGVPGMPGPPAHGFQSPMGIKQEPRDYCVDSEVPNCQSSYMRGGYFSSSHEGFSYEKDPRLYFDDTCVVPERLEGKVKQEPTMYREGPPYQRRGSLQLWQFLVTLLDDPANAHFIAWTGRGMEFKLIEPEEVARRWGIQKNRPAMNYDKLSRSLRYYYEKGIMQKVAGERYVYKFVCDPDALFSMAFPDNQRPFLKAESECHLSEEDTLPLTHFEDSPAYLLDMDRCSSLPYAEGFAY
ETV6, sequence (P41212 whole entry): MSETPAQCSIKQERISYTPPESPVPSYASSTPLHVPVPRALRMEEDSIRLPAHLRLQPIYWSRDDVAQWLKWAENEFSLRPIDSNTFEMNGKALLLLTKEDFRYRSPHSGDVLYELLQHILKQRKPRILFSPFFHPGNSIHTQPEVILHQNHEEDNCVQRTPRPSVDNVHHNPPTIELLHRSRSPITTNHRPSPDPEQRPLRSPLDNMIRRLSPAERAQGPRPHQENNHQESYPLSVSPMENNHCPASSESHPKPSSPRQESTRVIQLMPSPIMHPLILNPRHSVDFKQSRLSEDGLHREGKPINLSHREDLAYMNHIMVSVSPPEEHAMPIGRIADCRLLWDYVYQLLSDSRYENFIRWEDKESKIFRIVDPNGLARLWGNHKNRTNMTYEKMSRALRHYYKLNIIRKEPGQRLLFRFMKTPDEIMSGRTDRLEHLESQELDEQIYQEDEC
ETV1, sequence (P50549 whole entry): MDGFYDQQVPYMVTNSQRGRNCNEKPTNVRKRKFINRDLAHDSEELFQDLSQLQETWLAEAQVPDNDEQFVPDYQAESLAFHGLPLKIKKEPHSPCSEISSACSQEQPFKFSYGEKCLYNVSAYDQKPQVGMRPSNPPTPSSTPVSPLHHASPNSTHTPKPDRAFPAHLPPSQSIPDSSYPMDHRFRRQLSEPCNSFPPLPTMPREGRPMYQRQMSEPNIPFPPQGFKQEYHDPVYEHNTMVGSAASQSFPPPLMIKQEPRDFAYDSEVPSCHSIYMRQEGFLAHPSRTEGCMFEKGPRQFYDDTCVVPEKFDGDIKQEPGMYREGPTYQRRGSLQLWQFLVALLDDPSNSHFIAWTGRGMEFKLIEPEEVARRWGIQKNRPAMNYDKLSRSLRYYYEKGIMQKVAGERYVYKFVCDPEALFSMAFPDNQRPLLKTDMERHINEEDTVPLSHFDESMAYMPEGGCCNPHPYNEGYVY

For ACTTCG, the binding signal in the test with FEV is 1.42 fold enrichment (6-mer frequency, TF over GST control); in the test with ETV5 it was 1.39 fold enrichment (6-mer frequency, TF over GST control); with HSF1, 1.65 fold enrichment (6-mer frequency, TF over GST control); in the test with SPIC, 1.55 fold enrichment (6-mer frequency, TF over GST control); in the test with ELF4 it was 1.47 fold enrichment (6-mer frequency, TF over GST control); in the test with ELK4, 1.25 fold enrichment (6-mer frequency, TF over GST control). Further, the binding signal in the test with ETV2 was 1.45 fold enrichment (6-mer frequency, TF over GST control); with ELF3 it was 1.23 fold enrichment (6-mer frequency, TF over GST control); with CRX, 1.3 fold enrichment (6-mer frequency, TF over GST control); with ETV1, 1.46 fold enrichment (6-mer frequency, TF over GST control); with ERF, 1.52 fold enrichment (6-mer frequency, TF over GST control); in the test with ETV3L it was 1.27 fold enrichment (6-mer frequency, TF over GST control). The binding signal is 1.36 fold enrichment (6-mer frequency, TF over GST control) with ETS2; 1.3 fold enrichment (6-mer frequency, TF over GST control) in the test with SPDEF; 1.26 fold enrichment (6-mer frequency, TF over GST control) with ETV7; 1.32 fold enrichment (6-mer frequency, TF over GST control) with ELF5; 1.42 fold enrichment (6-mer frequency, TF over GST control) in the test with ETV3; 1.36 fold enrichment (6-mer frequency, TF over GST control) in the test with ETV6.
